# In the library only some 1.3% were active in any assay of this set; here they are far more common.
# LYPLA1 counter: LYPLA1 (human) inhibition in PME1 counter-screen | O75608 | AID 2174 | inhibition, % at 5.9 µM | 0.16% of 320,000 active | recombinant LYPLA1, FP-Rh probe fluorescence polarization;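 active = inhibition above the mean of all tested compounds plus 3 SD, set per campaign, cut at about 14% in these data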;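 also: inhibitors block serine hydrolase probe labeling of LYPLA1 so polarization falls; 0% = enzyme with DMSO and 100% = wells lacking LYPLA1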
# EBNA-1 inh: blocks EBNA-1 binding to DNA | EBNA-1 DNA binding, fluorescence polarization | inhibition, % at 14.8 µM | 0.34% of 300,000 active; in the data active = inhibition above about 28%
# PREPL inh: inhibits the human prolyl oligopeptidase-like enzyme; 0.68% of 320,000 active; Q4J6C6; recombinant PREPL, fluorescence polarization activity-based probe; inhibition, % at 5.96 µM; in the data active = inhibition above about 43%;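 also: 0% = enzyme with DMSO and 100% = wells lacking enzyme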
# Target sequence (Q4J6C6 whole entry, looked up): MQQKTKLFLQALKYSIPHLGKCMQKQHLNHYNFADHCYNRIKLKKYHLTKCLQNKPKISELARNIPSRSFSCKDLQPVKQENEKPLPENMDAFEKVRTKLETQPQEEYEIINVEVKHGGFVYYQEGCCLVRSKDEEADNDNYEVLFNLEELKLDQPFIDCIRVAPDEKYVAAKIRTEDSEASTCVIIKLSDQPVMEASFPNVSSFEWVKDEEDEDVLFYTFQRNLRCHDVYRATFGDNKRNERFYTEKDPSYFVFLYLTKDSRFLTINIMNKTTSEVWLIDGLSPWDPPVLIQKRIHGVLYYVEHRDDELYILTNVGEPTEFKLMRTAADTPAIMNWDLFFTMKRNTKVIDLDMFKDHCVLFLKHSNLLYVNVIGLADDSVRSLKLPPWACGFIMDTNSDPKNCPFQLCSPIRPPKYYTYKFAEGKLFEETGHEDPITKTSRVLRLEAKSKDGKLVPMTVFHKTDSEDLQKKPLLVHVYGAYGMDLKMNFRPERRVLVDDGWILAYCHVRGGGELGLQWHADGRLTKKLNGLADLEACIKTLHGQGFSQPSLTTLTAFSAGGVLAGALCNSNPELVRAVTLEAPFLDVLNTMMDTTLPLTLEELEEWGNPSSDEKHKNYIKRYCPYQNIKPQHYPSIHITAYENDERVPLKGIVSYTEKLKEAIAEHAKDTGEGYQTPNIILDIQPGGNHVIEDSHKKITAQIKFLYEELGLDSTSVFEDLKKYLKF
# LYPLA2 inh: LYPLA2 (human) inhibition in PME1 counter-screen; O95372; recombinant LYPLA2, FP-Rh probe fluorescence polarization; 0.38% of 320,000 active; inhibition, % at 5.9 µM;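 active = inhibition above the screen-wide mean plus 3 SD, limit set per campaign, cut at about 26% in these data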;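 also: 0% = LYPLA2 with DMSO and 100% = wells lacking LYPLA2 enzyme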
# ZTA DNA inh: counter-screen for EBNA-1 inhibitors: inhibitors of Epstein-Barr virus ZTA; P03206; 0.15% of 320,000 active; inhibition, % at 11 µM; ZTA-DNA binding, fluorescence polarization; in the data active = inhibition above about 33%
# LYPLA1 confirm: counter-screen for PME1 inhibitors: confirmation of human LYPLA1 inhibitors; inhibition, % at 5.9 µM; shares compounds with LYPLA1 counter; 69% of 480 active; recombinant LYPLA1, FP-Rh probe fluorescence polarization; AID 2233;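 active = mean inhibition across replicates above the hit cutoff set in the primary screen, cut at about 15% in these data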;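 also: loss of FP-Rh probe labeling of LYPLA1 seen as lower polarization; 0% = LYPLA1 with DMSO and 100% = wells lacking LYPLA1 enzyme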
# LYPLA2 conf: LYPLA2 (human) inhibition, confirmation counter-screen; shares compounds with LYPLA2 inh; recombinant LYPLA2, FP-Rh probe fluorescence polarization; inhibition, % at 5.9 µM; 72% of 1,100 active;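 active = mean inhibition across replicates above the hit cutoff set in the primary screen, cut at about 26% in these data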;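 also: blocked labeling of the enzyme by serine hydrolase FP-Rh probe lowers polarization; 0% = enzyme with DMSO and 100% = wells lacking LYPLA2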
# LYPLA2 ABPP: LYPLA2 (human) inhibition, late stage results; shares compounds with LYPLA2 inh; rhLYPLA2 in mouse brain proteome, gel ABPP FP-Rh; inhibition, % at 20 µM; 30% of 150 active;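 active = inhibition of LYPLA2 enzyme probe labeling above about 50%, limit read from the data; inactive = inhibition below that limit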;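 also: loss of FP-Rh probe labeling of the LYPLA2 gel band measured as band density; 0% = DMSO only control band and 100% = blank gel background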
# The depositor's hits bear a star; nt = no result shown; + = active, no number.
SMILES,LYPLA1 counter,EBNA-1 inh,PREPL inh,LYPLA2 inh,ZTA DNA inh,LYPLA1 confirm,LYPLA2 conf,others
Cc1noc(NS(=O)(=O)c2ccc(NC(=O)c3oc4ccc(Cl)cc4c3C)cc2)c1C,28*,2,28,25,-4,31*,nt,
O=C(NC(=S)Nc1sc2c(c1C(=O)O)CCCC2)c1ccccc1,78*,0,33,96*,4,71*,87*,
Cc1nc2c(ccc3nc(NC(=O)C4CC4)sc32)s1,2,10,-1,2,2,nt,nt,
CNS(=O)(=O)c1cccc(C(=O)OCC(=O)NC2CCCC(C)C2C)c1 (stereo not drawn),nt,nt,20,nt,nt,nt,nt,
CS(=O)(=O)N1CCCC(C(=O)N2CCN(c3cccc(Cl)c3)CC2)C1 (stereo not drawn),2,5,15,6,-9,nt,nt,
CC(=O)Nc1ccc(Nc2c3c4c(cccc4n(C)c2=O)C(=O)c2ccccc2-3)cc1,21*,-5,16,29*,1,12,12,
O=C(N/N=C1\CCS(=O)(=O)c2ccc(F)cc21)c1ccc(O)cc1,2,10,0,9,2,nt,nt,
CCN1C(=O)c2cccc3c(S(=O)(=O)Nc4ccccc4)ccc1c23,2,9,-11,1,2,nt,nt,
CCc1ccc(S(=O)(=O)/N=C2\C=CC(=O)c3ccccc32)cc1,-17,-5,28,-12,-7,nt,nt,
CCOc1ccc(NC(=O)COC(=O)CC2CC3CCC2C3)cc1 (stereo not drawn),nt,nt,1,nt,nt,nt,nt,
CC(=O)N1CCN(C(=O)c2ccc(C)c(S(=O)(=O)N3CCCCC3)c2)CC1,nt,nt,6,nt,nt,nt,nt,
COc1cc(C2Oc3cc(C4Oc5cc(O)cc(O)c5C(=O)C4O)ccc3OC2CO)ccc1O (stereo not drawn),10,6,1,60*,6,nt,69*,LYPLA2 ABPP=75*
CN1C(=O)c2cccc3c(S(=O)(=O)Nc4ccccc4F)ccc1c23,0,5,-2,1,-8,nt,nt,
C/C(=C\c1ccccc1)CN1CCN(c2cccc(Cl)c2)CC1,25*,8,13,37*,10,42*,44*,
CCOc1ccc(-n2c(=S)sc3c(=O)n(-c4ccccc4)c(SCC(=O)O)nc32)cc1,-4,13,5,0,23,nt,nt,
O=C(CSc1c(F)c(F)cc(F)c1F)Nc1ccc(C2SCCS2)cc1,105*,8,-2,132*,12,0,0,
COc1ccc(/C=C2\Oc3cc(OCC(=O)N4CCC[C@H]4C(=O)O)ccc3C2=O)c(OC)c1,-2,-2,-5,2,10,nt,nt,
Cc1cc(C)cc(NC(=O)C2CCCN2S(=O)(=O)c2ccc3c(c2)n(C)c(=O)c(=O)n3C)c1 (stereo not drawn),5,-7,10,-5,-6,nt,nt,
COc1ccc(C2=CC(=O)CC(C)(C)C2)cc1OC,7,nt,9,8,-19,nt,nt,
COc1ccc(OCC(O)CN2CCC(CN3C(=O)c4cccc5cccc(c45)C3=O)CC2)cc1 (stereo not drawn),20*,-2,4,69*,-16,23*,69*,
O=C(c1ccc2n[nH]nc2c1)N1CCN(c2ccc(C(F)(F)F)cn2)CC1,67*,nt,8,62*,13,58*,70*,
Cn1c(SCc2cccnc2)nc2c(c1=O)SCC2,-1,3,1,-2,7,nt,nt,
O=C(CCCCn1c(=O)[nH]c2ccccc2c1=O)N1CCN(c2cccc(C(F)(F)F)c2)CC1,20*,4,-7,83*,-10,22*,73*,
C[C@H]1COC(=O)[C@@H](Cc2ccc(F)cc2)C/C=C\C[C@H](CC(=O)N(CCO)Cc2ccccc2)C(=O)N1,nt,nt,25,nt,nt,nt,nt,
COc1ccc2ccccc2c1/C=N/NC(=S)Nc1cc(S(=O)(=O)N2CCOCC2)ccc1N1CCOCC1,-4,-11,9,-12,8,nt,nt,
SMILES,LYPLA1 counter,EBNA-1 inh,PREPL inh,LYPLA2 inh,ZTA DNA inh,LYPLA1 confirm,LYPLA2 conf,others
COc1cccc(-c2cc(C(=O)Nc3cnn(Cc4ccccc4C)c3)no2)c1,-6,26,-12,4,12,nt,nt,
COc1ccc(Cl)cc1NC(=O)c1noc(C)c1[N+](=O)[O-],-1,-3,1,28*,2,nt,36*,
COC(=O)c1sc2cc(C(F)(F)F)cnc2c1-c1ccccc1,17*,5,-2,12,-3,21*,nt,
O=c1ccc2c(-c3ccccc3)c3ccc(O)cc3oc-2c1,46*,0,34,41*,6,33*,29*,
CC(CCC(C)C)=NNC(=S)Nc1cc(S(=O)(=O)N2CCOCC2)ccc1N1CCOCC1,nt,nt,nt,nt,nt,nt,nt,LYPLA2 ABPP=60*
CCOC(=O)N1CCN(C(=O)COC(=O)c2ccc(O)cc2O)CC1,-3,-2,0,0,18,nt,nt,
CC1=NN(c2ccccc2)C(=O)/C1=C/C=C/c1ccccc1,-2,1,2,2,19,nt,nt,
CCc1ccc(S(=O)(=O)/N=C2/C=C(Sc3ncn[nH]3)C(=O)c3ccccc32)cc1,2,0,17,40*,19,nt,47*,
CCN(CC)C(=O)C1c2ccccc2Oc2ccccc21,58*,6,54*,72*,-16,2,3,
Cn1c(=O)c2c(ncn2CC(=O)N/N=C/C(Cl)=C/c2ccccc2)n(C)c1=O,8,-7,11,32*,-7,nt,22,
CCOc1ccc2noc3c2c1C(=O)c1ccccc1-3,20*,-10,23,24,2,12,nt,
COc1cc(C(=O)N2CCN(C(=O)c3cc(-c4ccc(Br)cc4)n[nH]3)CC2)cc(OC)c1OC,-3,-7,22,28*,3,nt,32*,
Cc1cccc(C(=O)OCC(=O)N2CCCCCC2)c1O,-1,nt,25,4,-15,nt,nt,
Cc1ccc(C)c(C(=O)CCC(=O)N2CCN(c3cccc(C(F)(F)F)c3)CC2)c1,37*,nt,3,57*,12,44*,64*,
Cc1ccc(COC(=O)c2ccc3ccccc3n2)cc1,-3,7,1,-1,-3,nt,nt,
CCN(C(=O)CN1CCCCCC1)c1c(N)n(Cc2ccccc2)c(=O)[nH]c1=O,nt,nt,22,nt,nt,nt,nt,
